# From PubChem BioAssay (EPA / NIEHS)
# Records with an inconclusive call do not appear. Calls of active or inactive are those of the source. Rule for the calls: active = hit-call score of the fitted dose curve at least 0.9, where 1 is the maximum; inconclusive = response in the unintended direction; inactive = score below 0.9.
# What was measured:
# [1] = target: human Androgen Receptor (AR), AR (gene 367) (UniProt P10275); assay: NVS_NR_hAR: NovaScreen (NVS) Nuclear Receptor Binding Assay for human Androgen Receptor (AR) (AID 2283332)
# Sequence of human Androgen Receptor (AR), AR (gene 367) (P10275 whole entry, looked up): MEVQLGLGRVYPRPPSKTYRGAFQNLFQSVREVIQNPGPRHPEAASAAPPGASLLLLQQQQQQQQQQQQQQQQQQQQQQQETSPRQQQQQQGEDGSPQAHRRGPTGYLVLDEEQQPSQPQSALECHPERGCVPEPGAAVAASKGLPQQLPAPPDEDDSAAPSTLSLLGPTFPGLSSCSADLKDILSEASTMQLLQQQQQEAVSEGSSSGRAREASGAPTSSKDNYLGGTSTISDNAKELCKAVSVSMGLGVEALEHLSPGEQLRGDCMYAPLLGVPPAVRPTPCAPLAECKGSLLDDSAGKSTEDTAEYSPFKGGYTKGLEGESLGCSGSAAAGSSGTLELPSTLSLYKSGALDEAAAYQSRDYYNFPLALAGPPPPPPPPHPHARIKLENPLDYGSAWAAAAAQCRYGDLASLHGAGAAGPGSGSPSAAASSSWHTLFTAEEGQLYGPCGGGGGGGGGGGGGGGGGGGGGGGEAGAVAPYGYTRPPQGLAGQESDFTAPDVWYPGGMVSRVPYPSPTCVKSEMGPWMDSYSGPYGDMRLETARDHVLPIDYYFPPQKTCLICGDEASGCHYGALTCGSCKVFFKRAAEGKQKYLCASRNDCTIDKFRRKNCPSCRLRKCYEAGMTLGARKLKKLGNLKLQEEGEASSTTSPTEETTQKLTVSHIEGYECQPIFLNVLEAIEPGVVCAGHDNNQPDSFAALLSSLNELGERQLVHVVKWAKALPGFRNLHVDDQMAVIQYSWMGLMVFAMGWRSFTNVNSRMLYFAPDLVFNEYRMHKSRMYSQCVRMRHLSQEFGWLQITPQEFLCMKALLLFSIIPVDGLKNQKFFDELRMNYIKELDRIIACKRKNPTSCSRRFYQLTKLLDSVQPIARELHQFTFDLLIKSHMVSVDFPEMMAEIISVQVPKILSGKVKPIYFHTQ
# Procedure, shortened: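 Actives from a duplicate 25 uM single-point screen went on to concentration series. Read-out after 20 h was scintillation counting of displaced radioligand in LnCAP extract, with DMSO as baseline.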
# [2] = target: rat Peripheral-type Benzodiazepine Receptor (PBR), Tspo (gene 24230) (UniProt P16257); assay: NVS_MP_rPBR: NovaScreen (NVS) Membrane Protein Assay for rat Peripheral-type Benzodiazepine Receptor (PBR) (AID 2283335)
# Sequence of rat Peripheral-type Benzodiazepine Receptor (PBR), Tspo (gene 24230) (P16257 whole entry, looked up): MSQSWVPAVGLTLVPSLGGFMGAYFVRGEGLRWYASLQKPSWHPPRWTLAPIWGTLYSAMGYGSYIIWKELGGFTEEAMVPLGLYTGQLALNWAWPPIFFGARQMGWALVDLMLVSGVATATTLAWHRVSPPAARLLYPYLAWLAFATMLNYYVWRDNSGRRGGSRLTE
# Procedure, shortened: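 Radioligand displacement, rat kidney membrane prep, 1 h exposure, filter-based scintillation read; DMSO baseline, loss-of-signal scored. Primary screen at 25 uM in duplicate, actives followed up in concentration series.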
# [3] = test system: NCBI gene 100848466; assay: NVS_NR_bPR: NovaScreen (NVS) Nuclear Receptor Binding Assay for bovine Progextron Receptor (PR) (AID 2283343);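 for AC50: actives lower bound radioligand signal below DMSO meaning displacement of the label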
# Procedure, shortened: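 Bovine uterine membrane preparation, cell-free; radioligand competitive displacement measured by scintillation counting 18 hours after dosing. Loss of signal versus DMSO baseline indicates binding; primary HTS single concentration 25 uM in duplicate, actives followed in concentration series.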
# [4] = target: human Constitutive Androstane Receptor (CAR), NR1I3 (gene 9970) (UniProt Q14994); assay: NVS_NR_hCAR_Antagonist: NovaScreen (NVS) Nuclear Receptor Binding Assay for human Constitutive Androstane Receptor Antagonism (CAR) (AID 2283344)
# Sequence of human Constitutive Androstane Receptor (CAR), NR1I3 (gene 9970) (Q14994 whole entry, looked up): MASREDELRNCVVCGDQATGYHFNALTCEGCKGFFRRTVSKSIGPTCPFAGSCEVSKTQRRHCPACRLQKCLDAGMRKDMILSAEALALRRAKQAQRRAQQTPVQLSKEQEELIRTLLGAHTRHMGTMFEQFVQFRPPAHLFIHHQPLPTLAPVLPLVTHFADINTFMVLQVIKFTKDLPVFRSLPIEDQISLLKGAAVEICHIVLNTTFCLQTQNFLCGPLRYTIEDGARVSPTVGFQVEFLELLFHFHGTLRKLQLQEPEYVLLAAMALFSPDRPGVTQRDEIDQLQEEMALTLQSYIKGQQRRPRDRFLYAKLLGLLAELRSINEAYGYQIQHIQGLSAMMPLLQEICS
# Procedure, shortened: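 Cell-free TR-FRET binding read 1 h after dosing, antagonist mode; loss of signal versus DMSO baseline. Primary screen in duplicate at a single 25 uM; actives retested in concentration series.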
# [5] = target: Estrogen receptor (Homo sapiens) (UniProt P03372); assay: NVS_NR_hER: NovaScreen (NVS) Nuclear Receptor Binding Assay for human Estrogen Receptor (ER) (AID 2283348)
# Sequence of Estrogen receptor (Homo sapiens) (P03372 whole entry, looked up, the tested form may be a part): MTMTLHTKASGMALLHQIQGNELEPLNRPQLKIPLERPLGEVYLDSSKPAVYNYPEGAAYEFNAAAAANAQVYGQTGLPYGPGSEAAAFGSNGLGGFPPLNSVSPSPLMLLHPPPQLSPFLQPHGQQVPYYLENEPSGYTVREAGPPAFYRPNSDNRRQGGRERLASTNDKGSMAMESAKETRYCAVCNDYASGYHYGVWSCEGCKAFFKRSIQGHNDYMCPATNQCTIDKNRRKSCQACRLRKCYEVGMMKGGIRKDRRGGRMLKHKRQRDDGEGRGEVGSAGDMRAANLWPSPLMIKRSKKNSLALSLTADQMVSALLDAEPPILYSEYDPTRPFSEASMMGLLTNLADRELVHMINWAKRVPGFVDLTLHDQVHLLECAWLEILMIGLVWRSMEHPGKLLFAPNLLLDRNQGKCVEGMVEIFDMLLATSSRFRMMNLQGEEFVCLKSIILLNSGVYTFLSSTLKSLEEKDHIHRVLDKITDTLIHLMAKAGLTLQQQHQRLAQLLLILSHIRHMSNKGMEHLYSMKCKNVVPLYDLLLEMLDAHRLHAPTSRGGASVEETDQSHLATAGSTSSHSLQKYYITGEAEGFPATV
# Procedure, shortened: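 Cell-free radioligand binding with protein extracted from MCF7 cells; scintillation counting 18 hours after dosing. Loss of signal versus DMSO baseline read as displacement; primary single-concentration screen at 25 uM in duplicate, actives retested in concentration series.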
# [6] = target: Estrogen receptor (Homo sapiens) (UniProt P03372); assay: OT_ER_ERaERa_1440: Odyssey Thera (OT) 24-hour HEK293T Protein-Complementation Assay for Estrogen Receptor-alpha/-alpha Homodimer (AID 2283349);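 note: hits raise fluorescence above DMSO for agonists and antagonists alike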
# Procedure, shortened: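 Readout is the rise in mean fluorescence from reporter fragment complementation when ERα LBD (aa 310-547) units dimerize in HEK293T cells. Measured 24 h after dosing and analysed as increase over DMSO control.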
# [7] = target: Estrogen receptor (Homo sapiens) (UniProt P03372); assay: OT_ER_ERaERa_0480: Odyssey Thera (OT) 8-hour HEK293T Protein-Complementation Assay for Estrogen Receptor-alpha/-alpha Homodimer (AID 2283351);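 note: rise in fluorescence from reassembled reporter fragments on ERα LBD homodimer in nucleus or whole cell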
# Procedure, shortened: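 Binding reporter in which dimerisation of ERα LBD (aa 310-547) fusions reconstitutes a fluorescent reporter in HEK293T cells. Compounds incubated 8 h; mean fluorescence intensity increase versus DMSO scored.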
# [8] = target: Voltage-gated inwardly rectifying potassium channel KCNH2 (Homo sapiens) (UniProt Q12809); assay: NVS_IC_hKhERGCh: NovaScreen (NVS) Ion Channel Assay for human Potassium Channel ERG (KhERGCh) (AID 2283333)
# Procedure, shortened: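 Cell-free radioligand competition binding on hERG protein extracted from CHO cells, read by filter-based scintillation counting 0.75 h after dosing. Primary screen at 25 uM in duplicate, actives followed in concentration series. Signal loss fitted versus DMSO.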
# [9] = NVS_IC_rCaBTZCHL: NovaScreen (NVS) Ion Channel Assay for Calcium Channel, Type L, Benzothiazepine Site (CaBTZCHL) (AID 2283337)
# Procedure, shortened: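 Competitive displacement of a site-specific radioligand from rat cortex membranes, measured as signal loss against DMSO baseline by filter radiodetection after 1.5 h. Single-point 25 uM primary screen.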
# [10] = target: bovine Estrogen Receptor (ER), ESR1 (gene 407238) (UniProt P49884); assay: NVS_NR_bER: NovaScreen (NVS) Nuclear Receptor Binding Assay for bovine Estrogen Receptor (ER) (AID 2283345);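 note: actives lower the bound radioligand count which means they displace the ER ligand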
# Sequence of bovine Estrogen Receptor (ER), ESR1 (gene 407238) (P49884 whole entry, looked up): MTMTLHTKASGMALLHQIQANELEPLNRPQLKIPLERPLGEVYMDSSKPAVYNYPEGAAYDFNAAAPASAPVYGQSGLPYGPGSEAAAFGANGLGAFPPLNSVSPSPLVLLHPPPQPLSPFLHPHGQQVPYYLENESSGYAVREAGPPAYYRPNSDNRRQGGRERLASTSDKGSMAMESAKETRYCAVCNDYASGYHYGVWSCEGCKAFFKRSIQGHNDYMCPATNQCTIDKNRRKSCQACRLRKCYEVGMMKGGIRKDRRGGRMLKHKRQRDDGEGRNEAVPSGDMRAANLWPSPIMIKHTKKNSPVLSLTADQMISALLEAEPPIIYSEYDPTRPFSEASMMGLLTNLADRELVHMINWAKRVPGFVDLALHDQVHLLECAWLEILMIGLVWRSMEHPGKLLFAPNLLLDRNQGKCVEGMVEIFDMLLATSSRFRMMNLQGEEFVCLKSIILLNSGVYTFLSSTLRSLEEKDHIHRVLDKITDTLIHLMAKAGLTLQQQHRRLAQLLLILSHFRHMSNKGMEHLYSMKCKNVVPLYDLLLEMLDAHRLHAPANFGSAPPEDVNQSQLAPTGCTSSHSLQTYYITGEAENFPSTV
# Procedure, shortened: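 Cell-free radioligand binding with bovine uterine membrane extracts, read 18 hours after dosing by scintillation counting. Loss of signal versus DMSO baseline indicates displacement. Primary screen run in duplicate at 25 uM, actives followed in concentration series.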
# [11] = target: chimpanzee Androgen Receptor (AR), AR (gene 747460) (UniProt O97775); assay: NVS_NR_cAR: NovaScreen (NVS) Nuclear Receptor Binding Assay for chimpanzee Androgen Receptor (AR) (AID 2283346);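 note: radioligand displacement from AR measured by scintillation counting in a cell-free assay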
# Procedure, shortened: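 Cell-free radioligand displacement using receptor protein extracted from Sf9/Sf21 cells; bound radioligand measured by scintillation counting 72 hours after chemical dosing. Loss of signal versus DMSO baseline indicates binding; primary screen single-concentration in duplicate at 25 uM, actives followed in concentration series.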
# [12] = target: Estrogen receptor (Homo sapiens) + Estrogen receptor beta (Homo sapiens) (UniProt P03372+Q92731); assay: OT_ER_ERaERb_0480: Odyssey Thera (OT) 8-hour HEK293T Protein-Complementation Assay for Estrogen Receptor-alpha/-beta Heterodimer (AID 2283352)
# Sequence of Estrogen receptor (Homo sapiens) + Estrogen receptor beta (Homo sapiens) (P03372 whole entry, looked up): as the sequence (P03372 whole entry, looked up, the tested form may be a part) above
# Sequence of Estrogen receptor (Homo sapiens) + Estrogen receptor beta (Homo sapiens) (Q92731 whole entry, looked up): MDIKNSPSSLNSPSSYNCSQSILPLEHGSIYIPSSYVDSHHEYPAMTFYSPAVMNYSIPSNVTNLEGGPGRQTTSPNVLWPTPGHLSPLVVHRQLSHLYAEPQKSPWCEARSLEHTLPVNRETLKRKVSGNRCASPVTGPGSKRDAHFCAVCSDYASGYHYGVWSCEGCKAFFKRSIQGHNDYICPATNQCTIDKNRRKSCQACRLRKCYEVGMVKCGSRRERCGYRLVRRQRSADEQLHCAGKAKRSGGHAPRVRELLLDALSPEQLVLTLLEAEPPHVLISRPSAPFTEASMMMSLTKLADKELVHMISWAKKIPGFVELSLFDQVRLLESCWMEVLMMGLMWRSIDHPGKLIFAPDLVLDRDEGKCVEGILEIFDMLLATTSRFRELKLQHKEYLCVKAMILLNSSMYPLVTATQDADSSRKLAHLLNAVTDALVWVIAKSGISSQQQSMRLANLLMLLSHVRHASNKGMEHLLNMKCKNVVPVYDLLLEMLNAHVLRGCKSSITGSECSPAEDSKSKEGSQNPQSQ
# Procedure, shortened: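 Compound added to HEK293T cells carrying split-reporter-tagged ER-alpha and ER-beta LBDs, incubated 8 hours, then imaged by laser scanning cytometer. Signal rise in nucleus, or nucleus and cytoplasm, over vehicle was fitted in the positive direction.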
# [13] = target: rat Glycine Receptor, Strychnine-sensitive (GlyRStrySens), Glra1 (gene 25674) (UniProt P07727); assay: NVS_LGIC_rGlyRStrySens: NovaScreen (NVS) Ligand-Gated Ion Channel Assay for rat Glycine Receptor, Strychnine-sensitive (GlyRStrySens) (AID 2283341)
# Sequence of rat Glycine Receptor, Strychnine-sensitive (GlyRStrySens), Glra1 (gene 25674) (P07727 whole entry, looked up): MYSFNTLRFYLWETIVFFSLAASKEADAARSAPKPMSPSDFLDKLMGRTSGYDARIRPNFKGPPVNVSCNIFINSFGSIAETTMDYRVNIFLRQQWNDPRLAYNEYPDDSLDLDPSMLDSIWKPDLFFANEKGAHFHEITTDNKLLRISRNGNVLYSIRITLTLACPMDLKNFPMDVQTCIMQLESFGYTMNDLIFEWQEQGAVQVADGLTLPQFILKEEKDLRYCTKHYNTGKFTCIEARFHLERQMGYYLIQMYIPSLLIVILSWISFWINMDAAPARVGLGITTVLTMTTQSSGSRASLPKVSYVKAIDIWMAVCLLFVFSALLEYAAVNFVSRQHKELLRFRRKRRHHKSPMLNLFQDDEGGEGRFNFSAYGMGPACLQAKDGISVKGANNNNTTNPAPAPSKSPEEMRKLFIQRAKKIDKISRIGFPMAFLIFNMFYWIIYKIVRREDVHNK
# Procedure, shortened: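 Radioligand displacement on rat spinal cord membranes, 1 hr, filter scintillation read-out. Single-concentration duplicate screen at 25 uM; chemicals meeting threshold (e.g., 30% inhibition) rerun in concentration-response up to 50 uM. Loss of binding fitted versus DMSO.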
# [14] = test system: guinea pig Histamine Receptor (H2), gene 100729734; assay: NVS_GPCR_gH2: NovaScreen (NVS) G Protein-Coupled Receptor Assay for guinea pig Histamine Receptor (H2) (AID 2283342)
# Procedure, shortened: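 Radioligand displacement on guinea pig striatal membranes, 1 h after dosing, filter-based scintillation counting; loss of signal versus DMSO. Single-point screen at 25 uM in duplicate, then concentration-response up to 50 uM.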
# [15] = target: Bile acid receptor (Homo sapiens) (UniProt Q96RI1); assay: NVS_NR_hFXR_Antagonist: NovaScreen (NVS) Nuclear Receptor Binding Assay for human Farnesoid X Receptor Antagonism (FXR) (AID 2283350)
# Sequence of Bile acid receptor (Homo sapiens) (Q96RI1 whole entry, looked up): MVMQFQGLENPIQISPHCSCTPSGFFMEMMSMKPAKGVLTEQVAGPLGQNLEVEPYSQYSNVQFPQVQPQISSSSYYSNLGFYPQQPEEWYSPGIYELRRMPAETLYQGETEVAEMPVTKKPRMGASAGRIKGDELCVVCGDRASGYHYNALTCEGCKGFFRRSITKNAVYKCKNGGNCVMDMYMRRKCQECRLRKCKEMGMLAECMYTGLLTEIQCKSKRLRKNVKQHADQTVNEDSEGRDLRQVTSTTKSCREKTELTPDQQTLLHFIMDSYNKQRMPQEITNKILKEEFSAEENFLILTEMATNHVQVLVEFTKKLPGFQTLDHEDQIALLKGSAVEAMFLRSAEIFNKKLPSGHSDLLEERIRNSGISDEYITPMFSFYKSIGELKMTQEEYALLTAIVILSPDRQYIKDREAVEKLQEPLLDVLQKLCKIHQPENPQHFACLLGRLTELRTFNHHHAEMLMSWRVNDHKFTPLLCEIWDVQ
# Procedure, shortened: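 Cell-free TR-FRET ligand-binding read-out on human FXR (NR1H4) in antagonist mode, measured 1 h after dosing. Primary screen in duplicate at 25 uM, actives retested in concentration series; signal loss scored versus DMSO.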
# [16] = target: Bile acid receptor (Homo sapiens) (UniProt Q96RI1); assay: NVS_NR_hFXR_Agonist: NovaScreen (NVS) Nuclear Receptor Binding Assay for human Farnesoid X Receptor Agonism (FXR) (AID 2283347)
# Procedure, shortened: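 Cell-free TR-FRET binding assay with extracted human FXR protein, agonist format, read 1 h after dosing. Primary screen at 25 uM single concentration in duplicate, actives retested in concentration series; gain of signal versus DMSO.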
structure (smiles),measurement,setting,value
CCOC(=O)CC(SP(=S)(OC)OC)C(=O)OCC (centres undefined),AC50,[1],25 µM (active)
same,AC50,[2],10.5 µM (active)
same,outcome,[3],inactive
same,AC50,[4],18.6 µM (active)
same,outcome,[5],inactive
same,outcome,[6],inactive
same,outcome,[7],inactive
O=C(O)COc1nc(Cl)c(Cl)cc1Cl,AC50,[2],14.6 µM (active)
same,outcome,[4],inactive
same,outcome,[6],inactive
same,outcome,[7],inactive
OC(c1ccc(Cl)cc1)(c1cncnc1)c1ccccc1Cl (centres undefined),outcome,[8],inactive
same,AC50,[2],4.89 µM (active)
same,outcome,[9],inactive
same,AC50,[4],25 µM (active)
same,outcome,[10],inactive
same,outcome,[11],inactive
same,outcome,[5],inactive
same,outcome,[6],inactive
same,outcome,[7],inactive
same,AC50,[12],11.9 µM (active)
Cc1ccc(-c2c(Cl)nc(C#N)n2S(=O)(=O)N(C)C)cc1,outcome,[2],inactive
same,outcome,[4],inactive
same,outcome,[5],inactive
same,outcome,[6],inactive
same,outcome,[7],inactive
same,outcome,[12],inactive
O=C(Nc1ccccc1)Nc1ccnc(Cl)c1,AC50,[1],5.13 µM (active)
same,AC50,[8],9.2 µM (active)
same,AC50,[2],15.6 µM (active)
same,outcome,[13],inactive
same,outcome,[6],inactive
same,outcome,[7],inactive
CCOP(=S)(OCC)SCn1c(=O)oc2cc(Cl)ccc21,AC50,[2],4.01 µM (active)
same,outcome,[14],inactive
same,AC50,[3],2.98 µM (active)
same,outcome,[4],inactive
same,outcome,[6],inactive
same,outcome,[7],inactive
Cc1c(F)c(F)c(COC(=O)C2C(/C=C(\Cl)C(F)(F)F)C2(C)C)c(F)c1F (centres undefined),outcome,[13],inactive
same,outcome,[10],inactive
same,outcome,[5],inactive
same,outcome,[6],inactive
same,outcome,[7],inactive
same,outcome,[12],inactive
CCOc1cc(Oc2ccc(C(F)(F)F)cc2Cl)ccc1[N+](=O)[O-],outcome,[6],inactive
same,outcome,[7],inactive
same,outcome,[12],inactive
Fc1ccc(Oc2ccnc3cc(Cl)cc(Cl)c23)cc1,outcome,[6],inactive
same,outcome,[7],inactive
same,outcome,[12],inactive
COc1nc(NC(C)C)nc(NC(C)C)n1,outcome,[6],inactive
same,outcome,[7],inactive
same,outcome,[12],inactive
CC(C)C1(C)N=C(c2nc3ccccc3cc2C(=O)O)NC1=O (centres undefined),outcome,[6],inactive
same,outcome,[15],inactive
same,outcome,[7],inactive
same,outcome,[12],inactive
CCc1nn(C)c(C(=O)NCc2ccc(C(C)(C)C)cc2)c1Cl,outcome,[16],inactive
same,outcome,[6],inactive
same,outcome,[7],inactive
same,outcome,[12],inactive
CS/C(C)=N/OC(=O)N(C)SN(C)C(=O)O/N=C(\C)SC,outcome,[4],inactive
same,outcome,[6],inactive
same,outcome,[7],inactive
COc1nc(C)nc(NC(=O)NS(=O)(=O)c2ccccc2CCC(F)(F)F)n1,outcome,[4],inactive
CC(C)(C)c1ccc(CSc2cnn(C(C)(C)C)c(=O)c2Cl)cc1,outcome,[6],inactive
same,outcome,[7],inactive
same,outcome,[12],inactive
